Laboratory results taken from PubChem BioAssay (NCI).
This is part of a sample that, as a whole, favours compounds with a hit. Of some 83,000 tested, about 20% had one in any assay.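 Growth was measured after 48 h exposure to one concentration of compound in 96-well plates. Values under 10 count as active.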 A number with no mark means an inactive call. The source made the active and inactive calls.

How the values were obtained:
Assay in all cases: NCI-60 one-dose screen, 48 h (100 = growth as untreated, 0 = no growth, -100 = all killed)
Details in all cases: 10 µM unless noted
[1] = system: DU-145 prostate
[2] = system: K-562 leukemia
[3] = system: MALME-3M melanoma
[4] = system: MDA-MB-231 breast
[5] = system: RXF 393 renal
[6] = system: SF-268 CNS
[7] = system: SF-295 CNS
[8] = system: SF-539 CNS
[9] = system: UACC-257 melanoma
[10] = system: M14 melanoma
[11] = system: HCT-15 colon
[12] = system: HT29 colon
[13] = system: SNB-75 CNS
[14] = system: SNB-19 CNS
[15] = system: U251 CNS
[16] = system: PC-3 prostate
[17] = system: SK-MEL-5 melanoma
[18] = system: UACC-62 melanoma
[19] = system: LOX IMVI melanoma
[20] = system: SK-MEL-28 melanoma

Structure (SMILES)	growth [1]	growth [2]	growth [3]	growth [4]	growth [5]	growth [6]	growth [7]	growth [8]	growth [9] [%]	growth [10]	growth [11]	growth [12]	growth [13]	growth [14] [%]	growth [15]	growth [16] [%]	growth [17]	growth [18]	growth [19]	growth [20]
Cc1ccc(NC(=O)c2nc(S(C)=O)oc2-c2ccc(F)cc2)cc1Nc1nccc(-c2cccnc2)n1 (stereo not given)	79.4%	-16.7% (active)	34.7%	39%	7.47% (active)	54.4%	86.4%	69.4%	87.3	55.2%	0.45% (active)	1.98% (active)	95.6%	74.2	39.2%	72.9	68.3%	65%	-72.1% (active)	76.5%
O=c1[nH]cnc2nc[nH]c12	170%	49.3%	110%	99%	107%	147%	93.8%	97.3%	117	109%	107%	97.9%	90.8%	107	103%	135	102%	102%	98.4%	97.9%
COc1ccc(/C=C(/C(=O)N2CCN(c3ccccc3)CC2)c2cc(OC)c(OC)c(OC)c2)cc1N	15.2%	6.11% (active)	66.3%	22.1%	-1.82% (active)	46.6%	7.2% (active)	-17.4% (active)	69.2	1.47% (active)	14.6%	7.35% (active)	53.3%	24.5	14.5%	26.7	7.37% (active)	27.9%	27.2%	64%
Cc1cc(Cl)c2ccc(N(C)C)cc2n1	113%	88.7%	108%	102%	95.5%	102%	100%	106%	97.4	100%	94.9%	102%	82.7%	95	92.8%	101	102%	101%	96.9%	101%
Oc1ccc(Nc2ncnc3c2sc2ncccc23)cc1	17.2%	38.2%	60.6%	64.4%	35.3%	23.7%	15.1%	5.87% (active)	36.4	-19% (active)	50.9%	43.4%	40.9%	27.6	24.4%	47.4	27.7%	3.13% (active)	8.47% (active)	65.7%
CCOC(CN1CCN(CC(C)C(=O)c2ccccc2)CC1)c1ccccc1 (stereo not given)	112%	115%	105%	95.5%	99.5%	113%	92.6%	111%	93.2	114%	100%	108%	79%	97.8	90.5%	93.6	90.1%	105%	101%	98%
Cc1ccc(NC(=O)c2[nH]c(SCCN(C)C)nc2-c2ccc(F)cc2)cc1C#Cc1cnc2cccnn12	-19% (active)	-37.3% (active)	-9.58% (active)	-7.2% (active)	-61.6% (active)	-23.4% (active)	93.1%	-84.4% (active)	12.7	-75.1% (active)	-19.6% (active)	-14.9% (active)	-59.7% (active)	21.4	-58.8% (active)	34	45.5%	35.8%	-49.2% (active)	-72.4% (active)
CC(=O)OC1Oc2cc(C)c(C)cc2-c2oc(=O)c(-c3ccc(F)cc3)cc21 (stereo not given)	75.8%	6.83% (active)	65.3%	77.7%	-1.93% (active)	55.5%	80.5%	72.7%	96	38.5%	46.6%	16.1%	77.9%	90.5	53.5%	60.2	55.2%	49.8%	60.2%	64.2%
COc1ccc(C2CC(c3cccc(Nc4ccnc5cc(Cl)ccc45)c3)=NN2c2ccccc2)cc1 (stereo not given)	82.8%	20.7%	58.7%	74.2%	99%	71.2%	23%	65.4%	59.7	27%	46.6%	60.8%	62.5%	78.3	65.4%	67.5	39.1%	29.5%	49%	84.9%
O=C(CCc1nc2sc3c(c2c(=O)[nH]1)CCC3)NCc1cn(-c2ccccc2)nc1-c1ccccc1	48.7%	84.6%	47.7%	11.4%	48.8%	65.3%	46.2%	83.3%	98.5	74.5%	86%	83.3%	-59% (active)	49.8	44%	29.9	72.5%	88.6%	44%	79.1%
CCSc1ccc([C@@H]2[C@@H](N)C(=O)N2c2cc(OC)c(OC)c(OC)c2)cc1	23.7%	7.64% (active)	63.8%	41%	-17% (active)	54.6%	10.2%	-22.6% (active)	67.7	-15.5% (active)	19.9%	12.1%	36.2%	32	28.1%	28.5	20%	33.9%	50.7%	61.6%
COc1ccc(/C=C2\Cc3c(Br)cccc3C2=O)c(OC)c1	87.4%	64%	60.2%	58%	80.9%	73.6%	67.5%	73.4%	98.2	47%	51.1%	64.4%	70.7%	53.3	55.6%	81.1	47.9%	38.9%	59.9%	64.3%
Cc1ccc(NC(=O)c2nc(S(C)(=O)=O)oc2-c2ccc(F)cc2)cc1Nc1ccc2ncn(C)c(=O)c2c1	57.8%	-22.8% (active)	23.7%	31%	45%	68.3%	98.8%	95.3%	82.5	39.4%	3.34% (active)	15.8%	105%	126	69.7%	88.6	78.9%	85.8%	-71.5% (active)	82.1%
C1=C\CCCCN2CC[C@H]3[C@H](CCCC/C=C\CCCN4C[C@@H](CCCCC/1)C[C@@H]3C4)C2	93.9%	-19.5% (active)	98.9%	73.9%	-43.3% (active)	73.8%	51.3%	31.3%	84.7	1.72% (active)	25.3%	9.89% (active)	44.3%	106	72.3%	76.7	71%	92%	65.5%	-90.3% (active)
COc1ccc(OC)c(Nc2nc(-c3c(C)nc4sccn34)cs2)c1	81.7%	27.8%	88.9%	71.1%	83.5%	102%	52.8%	75.7%	81	78.6%	73.6%	73.6%	78.4%	96.9	89.5%	37.6	18.8%	79.6%	83.4%	101%
